Screening results (PubChem BioAssay)
Hits are enriched below; roughly 5% of the tested compounds scored in any of these assays.
UCHL1 block: human UCHL1 deubiquitinase inhibition; P09936; purified UCHL1, Ub-rhodamine cleavage fluorescence; hit rate 0.2% among 47,000; inhibition, % at 20 µM; AID 1645859
Target sequence (P09936 whole entry, looked up): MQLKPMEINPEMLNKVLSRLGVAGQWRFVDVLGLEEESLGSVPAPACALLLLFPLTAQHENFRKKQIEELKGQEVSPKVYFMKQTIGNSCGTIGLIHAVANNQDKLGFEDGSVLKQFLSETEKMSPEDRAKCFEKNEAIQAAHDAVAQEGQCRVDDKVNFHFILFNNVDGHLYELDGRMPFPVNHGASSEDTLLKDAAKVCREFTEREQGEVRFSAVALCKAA
USP7 inh: inhibitors of human USP7 deubiquitinase; Q93009; purified USP7, Ub-rhodamine cleavage fluorescence; inhibition, % at 20 µM; hit rate 0.3% among 47,000; AID 1645854
USP10 inh: inhibitors of human USP10 deubiquitinase; Q14694; purified USP10, Ub-rhodamine fluorescence, 60 min; inhibition, % at 20 µM; hit rate 1.1% among 47,000
USP8 inh: blocks human USP8 ubiquitin-rhodamine cleavage; inhibition, % at 20 µM; purified USP8, Ub-rhodamine cleavage fluorescence, 30 min; hit rate 4.2% among 47,000; P40818
Numbers without * were called inactive; . = not tested or not shown. Rule as the data show it: active = inhibition above about 30%; inactive = the rest.

SMILES	UCHL1 block	USP7 inh	USP10 inh	USP8 inh
O=C(CN(Cc1ccccc1)S(=O)(=O)c1ccc(Cl)cc1)Nc1ccc(N2CCOCC2)cc1	0	-2	2	37*
Cc1nc(C2CN(CC(=O)N(C)C3(C#N)CCCCC3)CCO2)n[nH]1 (stereo unspecified)	-1	-1	-8	-6
Nc1c(-c2ccc(Cl)cc2)cnc2nc(Sc3ncc(C(F)(F)F)cc3Cl)nn12	2	9	23	35*
Cc1nn(-c2ccc(Cl)cc2)c2[nH]c(=O)c(CNCCc3ccccc3)cc12	0	0	4	78*
O=C(Cn1cnc2c(cnn2-c2cccc(Cl)c2)c1=O)N1CCCc2ccccc21	-2	-9	-5	-16
O=C(Cn1cccc1-c1nc(-c2ccccc2)cs1)N1CCCC1	-2	3	3	20
c1cc(-c2csc(C3CC3)n2)cc(-c2noc(-c3cnccn3)n2)c1	6	5	2	19
COc1ccccc1NC(=O)c1nc(-c2cn(-c3cccc(F)c3)nn2)no1	12	14	42*	96*
CC(C)(C)OC(=O)N1CCN(C(=O)c2cc3c(s2)CN(C2CC2)C3)CC1	2	-34	0	1
Cc1ccc(-c2nn(-c3ccccc3)c3[nH]c(=O)c(CNCc4ccccc4)cc23)cc1	-51	-32	-13	56*
COc1ccccc1-c1noc(-c2nn(-c3ccc(C)cc3)ccc2=O)n1	1	-32	-1	-13
CC1CCN(C(=O)c2snc3c(=O)n(Cc4ccccc4)c(=O)[nH]c23)CC1	-4	-36	-4	-4
COc1ccc(C)cc1NC(=O)CN1C(=O)C2CCCC2=Nc2ccccc21 (stereo unspecified)	3	8	25	42*
COc1cc(OC)cc(N2C(=O)N(CC(=O)c3ccc(Br)cc3)c3ccccc3S2(=O)=O)c1	14	46*	81*	33*
O=C(c1ccc(F)cc1)[C@@H]1[C@H](C(=O)OC(c2ccccc2)c2ccccc2)N2c3ccccc3C=CC2[C@@]12C(=O)Nc1ccccc12 (stereo partly specified)	-29	-34	-9	-13
CC(=O)c1cccc(NC(=O)CCc2c(C)nc3nc[nH]n3c2=O)c1	-1	1	3	-70
COc1ccc(Cc2nnc(NC(C)c3ccccc3)[nH]c2=O)cc1 (stereo unspecified)	4	15	31*	67*
O=C(Nc1ccccc1)Nc1ccc(F)c(-c2nnc(-c3ccccc3)o2)c1	-3	18	27	25
Cc1noc(C2CN(Cc3cccnc3)Cc3ccnn3C2)n1 (stereo unspecified)	-4	2	1	-53
Cc1cnc(C2CCCN2C(=O)c2ccc3n[nH]nc3c2)[nH]1 (stereo unspecified)	0	3	0	-41
CCOC(=O)N1CCN(C(c2cccs2)c2sc3nc(C)nn3c2O)CC1 (stereo unspecified)	2	3	0	7
CCc1ccccc1NC(=O)COc1ccccc1-c1nnc(-c2ccccc2)o1	4	7	3	29
COc1cc2c(cc1OC)CN(C(=O)CCS(=O)(=O)c1ccc(Cl)cc1)CC2	0	-3	-2	76*
COc1ccc(S(=O)(=O)Nc2ccc3nn(C)cc3c2)cc1	-5	-6	-4	77*
COc1ccc2c(=O)c3c(oc2c1)C(=O)N(CCN1CCOCC1)C3c1cccc(F)c1 (stereo unspecified)	3	1	0	0
SMILES	UCHL1 block	USP7 inh	USP10 inh	USP8 inh
Cc1c(Cl)cccc1S(=O)(=O)Nc1ccc(Cn2cncn2)cc1	3	7	5	-3
COC(=O)c1ccc(CNC(=O)c2ccc3c(c2)OCCO3)cc1	-3	0	-2	3
CCN1C=C(C(=O)OCc2c(C)noc2C)C(C)=NS1(=O)=O	-16	-14	-5	-29
O=C(CNC(=O)c1ccc2nc(-n3cccc3)sc2c1)NCc1ccccc1	5	.	-3	39*
COc1ccc(CNC(=O)N2CCN(C(=O)C(C)C)CC3(CNC(=O)C3)C2)cc1 (stereo unspecified)	-2	0	1	-32
Cc1ccc(C(=O)Nc2c(-c3ccc4c(c3)OCO4)c(=O)c3ccccc3n2C)cc1	10	-2	24	41*
COc1ccccc1Nc1ncc(C(=O)NCc2ccc(F)cc2)c2ccccc12	3	7	7	71*
O=C(COC(=O)Cc1c[nH]c2ccccc12)Nc1ccc([N+](=O)[O-])cc1Cl	0	-8	-4	-142
O=C(CSc1cc(NCc2ccc(Cl)cc2)ncn1)NCC1CCCO1 (stereo unspecified)	-7	-14	-8	9
CCOc1ccc(NC(=O)COC(=O)C2(c3ccc(F)cc3)CCCC2)cc1	5	8	14	6
Nc1nnc(-c2cc(-c3ccc4c(c3)OCO4)on2)o1	1	8	17	54*
CSC1SCC2C(=O)N(C)C(C(C)C(C)C)C(=O)OCC(NC(=O)c3cnc4ccccc4n3)C(=O)NC(C)C(=O)N(C)C1C(=O)N(C)C(C(C)C(C)C)C(=O)OCC(NC(=O)c1cnc3ccccc3n1)C(=O)NC(C)C(=O)N2C (stereo unspecified)	7	18	38*	14
N#Cc1ccc(Oc2nc(F)c(Cl)c3c2N(CC2CCCO2)CCS3(=O)=O)cc1 (stereo unspecified)	0	-18	5	71*
O=C(Nc1ccc2snnc2c1)Nc1ccc(F)cc1F	2	15	28	74*
Oc1cccc2c(-c3ccc(O)c4c(O)cccc34)ccc(O)c12	78*	-54	71*	98*
O=C1CC(c2ccc(O)cc2)c2c(nc(-c3ccccc3)[nH]c2=O)N1 (stereo unspecified)	3	7	2	8
Cc1nc(CN2CCn3c(Cn4cccn4)cnc3C2C)cs1 (stereo unspecified)	-66	-72	-4	-129
O=[N+]([O-])c1ccc(C(c2ccc[nH]2)c2ccc[nH]2)cc1	2	-2	-6	-22
COc1ccc(C2[C@@H]3CCCC[C@]3(O)CCN2Cc2cccc(F)c2)cc1 (stereo partly specified)	0	-5	-8	-39
O=C(NCc1ccc2c(c1)OCO2)c1[nH]nc2c1CCc1ccccc1-2	2	0	6	41*
NC(c1c(O)ccc2ccccc12)P(=O)(O)O (stereo unspecified)	-1	5	-1	37*
CC(=O)Nc1cc(C(=O)NC(C)c2ccccc2)c2ccc(C)nc2c1 (stereo unspecified)	-2	-9	-6	11
CCC1OC(O)(C(C)C(O)C(C)C2OC(=O)/C(C)=C/C(C)=CC(C)C(O)C(C)C/C(C)=C/C=C/C2OC)CC(OC(=O)/C=C/C(=O)NC2=C(O)CCC2=O)C1C (stereo unspecified)	5	26	39*	17
CC1(C(=O)NCc2ccc(F)cc2)Cn2nc(-c3ccco3)cc2C(=O)N1c1ccc2c(c1)OCCO2 (stereo unspecified)	7	-9	12	61*
Cc1cc(N)cc(C2CN(C(=O)c3cnc4ccccc4c3)CCO2)n1 (stereo unspecified)	0	2	4	3
Cc1cc2c(cc1C)NC(CC(=O)Nc1ccc(O)cc1)C(=O)N2 (stereo unspecified)	2	-8	-5	81*
CC(C)c1cc(C(=O)N2CCCCC2)nc2cc(-c3ccccn3)nn12	0	-6	1	-4
